About 2,600 (0.72%) of roughly 360,000 compounds were called active. Another 5% or so got no clear call; they are omitted. Calls come from the whole dose curve; as a rule, active = well fitted inhibition curve with a large enough effect; inconclusive = small, poorly fitted or top-dose-only effect; inactive = no such curve, though single readings can be large or run the other way. What follows is part of a selection rich in actives, with near analogues and random picks from the rest. A call without a number means that no potency is given here.
Potency is the fitted concentration of half-maximal effect.

The nature of this assay: Primary qHTS for Inhibitors of ATXN expression. Note: nearly all actives have a fitted effect of over 55% in size. The note with it: HEK-293 ATXN2-luciferase reporter, luminescence, 24 h; series mostly up to 57 µM. The essentials:
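qHTS (up to 57 uM final) was run with 24 h compound exposure of reporter cells at 37 °C. Each well was multiplexed: SteadyGlo luminescence measured ATXN2-luciferase expression after a fluorogenic Gly-Phe-AFC viability readout (25 uM final).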
Background: In qHTS, concentration-response curves come from the screen itself.
In the case of `CC(C)Cc1ccc(-c2cc3nc(NCc4cccc(Cl)c4)ccn3n2)cc1`, the Potency entry is “inactive”.

In the case of `O=C(CCl)N(Cc1cccc([N+](=O)[O-])c1)c1cccc(Cl)c1`, the Potency is 2380 nM (active).

As for `COc1ccc(CN2C(=O)CC(Cc3ccc(C)cc3)C2=O)cc1OC` (stereo not given), the Potency result is “inactive”.

As for `OC(c1ccc(Cl)cc1)c1ncc(-c2ccc(Cl)cc2)[nH]1` (stereo not given), the Potency result was “inactive”.

For the molecule `CC(=O)Nc1ccc(Nc2c3ccccc3nc3ccccc23)cc1`, the Potency is 2510 nM (active).

With `COc1cc(OC)c2ccc(=O)oc2c1C(CCN1CCN(c2ccccc2)CC1)c1ccc2c(c1)OCO2` (stereo not given), the Potency result is “inactive”.

For the molecule `COc1ccc(-c2c(C)c3ccc(O)c(CN4CCCC4)c3oc2=O)cc1OC`, the Potency entry was “inactive”.

In the case of `CCCCN1CC(COCc2ccccc2)OCCS1(=O)=O` (stereo not given), the Potency result was “inactive”.

On to `CSc1ncnc2c1ncn2CCCNCC1CCCCC1`, for which the Potency result was “inactive”.

As to `COc1cccc(CNC(=O)C2CCC(CNS(=O)(=O)c3cccs3)CC2)c1` (stereo not given), the Potency result was “inactive”.

For `CC(C)c1ccc(S(=O)(=O)Nc2ccc(O)c(Sc3nc4ccccc4s3)c2)cc1`, the Potency entry is “inactive”.

`COCOCCn1cc(CN2CCS(=O)(=O)N(Cc3ccc(-c4ccc(OC)cc4)cc3)C(CC(C)C)C2=O)nn1` (stereo not given): the Potency is 28200 nM (active).

Regarding `CCc1ccc(NC(=O)c2sc3nc4c(cc3c2N)CN(CC)CC4)cc1`, the Potency entry was “inactive”.

For `COc1cc(Nc2ncc(F)c(Nc3ccc4c(n3)NC(=O)C(C)(C)O4)n2)cc(OC)c1OC`, the Potency result was “inactive”.

Regarding `N#Cc1ccccc1NC(=O)COc1c(Br)cc(Br)c2cccnc12`, the Potency result was “inactive”.

For the molecule `CC1(C(=O)NCc2cccc3ccccc23)CCN1Cc1ccc(-c2ccccc2)o1` (stereo not given), the Potency result was “inactive”.

As to `CCC(=O)N1CCc2cc(S(=O)(=O)NCCC(=O)Nc3cccc(C)c3C)ccc21`, the Potency result was “inactive”.

In the case of `O=C(N/N=C\c1ccc(Br)cc1)c1ccc(Cn2cccn2)o1`, the Potency entry was “inactive”.

As for `COc1ccc(-c2nc(Cn3c(=O)cc(C)c4c(C)nn(-c5ccccc5)c43)c(C)o2)c(OC)c1`, the Potency result was “inactive”.

`CC(=O)OC[C@@H]1O[C@@H](n2ccc(=O)[nH]c2=O)[C@H](OC(C)=O)[C@H]1OC(C)=O`: the Potency entry was “inactive”.

As to `Cc1ccc(SCC(=O)Nc2ccc3oc(-c4ccccc4C)nc3c2)cc1`, the Potency entry was “inactive”.

Turning to `O=C1CC(c2ccc(F)cc2F)c2cc3c(cc2N1)OCO3` (stereo not given), the Potency result is “inactive”.

With `CCc1nc2c(OCc3cccc(OC)c3)cccn2c1N(C)C(=O)C(C)C`, the Potency result was “inactive”.

On to `COCOCCn1cc(CN2CCS(=O)(=O)N(Cc3ccc(-c4cccc(N(C)C)c4)cc3)C(CC(C)C)C2=O)nn1` (stereo not given), for which the Potency entry is “inactive”.

As for `Cc1ccc(Cl)cc1NC(=O)CN1CCN(S(=O)(=O)N2CCOCC2)CC1`, the Potency result is “inactive”.

(Values after PubChem BioAssay AID1745845 (National Center for Advancing Translational Sciences (NCATS), 2022).)
